TDP1 cell noCPT: qHTS for Inhibitors of human tyrosyl-DNA phosphodiesterase 1 (TDP1): qHTS in cells in absence of CPT; AID 686978, 2013; Potency, µM (doses to about 46.2 µM), inactives show top-dose activity change, negative = growth inhibition, hits mostly inhibitors; hit rate 15% among 420,000; DT40 Tdp1-/- hTDP1 cells, no CPT, ATP luminescence, 48 h; further: nearly all actives have a fitted effect of over 55% in size
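Growth kinetics read by CellTiter-Glo luminescence after ≥48 hr at 37 °C. Cells: DT40 Tdp1-/- stably carrying human TDP1, 400 per well, compound exposure in the absence of CPT (DMSO vehicle).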
RORgamma inh: qHTS for inhibitors of ROR gamma transcriptional activity; hit rate 5.4% among 310,000; Potency, µM (top dose mostly 53.6 µM), for inactives: at the highest dose activity change, negative = inhibition, most hits filed as inhibitors; Drosophila S2 Gal4-RORgamma UAS-luciferase reporter, 20 h; AID 2551, 2010; Nuclear receptor ROR-gamma (Mus musculus), P51450; further: nearly all actives have a fitted effect of over 60% in size
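Drosophila S2 cells stably expressing Gal4-DBD/mouse RORγ fusion under metallothionein promoter plus UAS-luciferase; compound 1 h, then 700 uM CuSO4 induction for 20 h at ambient temperature; inhibition read as reduced luminescence.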
DT40 TDP1 CPT: qHTS for Inhibitors of human tyrosyl-DNA phosphodiesterase 1 (TDP1): qHTS in cells in presence of CPT; chicken DT40 Tdp1-/-;hTDP1 cells + 20 nM CPT, ATP luminescence, 48 h; Potency, µM (titrated, usually from 46.2 µM), for the others: at the highest dose activity change, negative = growth inhibition, most hits filed as inhibitors; hit rate 12% among 420,000; further: nearly all actives have a fitted effect of over 55% in size
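Cell growth measured by CellTiter-Glo luminescence after a minimum 48 h, 37 C compound exposure with 20 nM CPT in Tdp1-knockout DT40 cells stably expressing hTDP1, seeded 400/well; qHTS titration format.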
ELG1 DNA repair: qHTS screen for small molecules that inhibit ELG1-dependent DNA repair in human embryonic kidney (HEK293T) cells expressing luciferase-tagged ELG1. HEK293T ELG1-luciferase reporter, luminescence, 16 h; DNA damage induced by 5-fluorouridine. AID 504467, 2011. hit rate 2.3% among 330,000. Potency, µM (doses to about 46.1 µM), for the others: top-dose activity change, negative = inhibition, hits mostly inhibitors; further: nearly all actives have a fitted effect of over 55% in size
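Overnight (16 hr) co-exposure of 2,000 cells/well to 5-fluorouridine and compound at 37 °C preceded detection. Luciferase was quantified via ONE-Glo luminescence; loss of signal denotes inhibition.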
VP16 counter: VP16 counterscreen qHTS for inhibitors of ROR gamma transcriptional activity; Drosophila S2 Gal4-VP16 UAS-luciferase, luminescence, 20 h; Potency, µM (series often up to 53.6 µM), inactives show top-dose activity, negative = inhibition, usual class: inhibitors; hit rate 3.5% among 310,000; AID 2546, 2010;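 further: Gal4-VP16 expression switched on by copper sulfate through the metallothionein promoter; nearly all actives have a fitted effect of over 50% in size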
12-LOX inh: Primary qHTS assay for inhibitors of human arachidonate 12S-lipoxygenase (ALOX12): Round 2 | Polyunsaturated fatty acid lipoxygenase ALOX12 (Homo sapiens), P18054 | purified 12hLO, xylenol orange hydroperoxide absorbance | Potency, µM (titrated, usually from 108 µM), for inactives: at the top dose activity change, negative = inhibition, actives largely listed as inhibitors | hit rate 1.1% among 580,000 | AID 1671190, 2021
Target sequence (P18054 whole entry, looked up): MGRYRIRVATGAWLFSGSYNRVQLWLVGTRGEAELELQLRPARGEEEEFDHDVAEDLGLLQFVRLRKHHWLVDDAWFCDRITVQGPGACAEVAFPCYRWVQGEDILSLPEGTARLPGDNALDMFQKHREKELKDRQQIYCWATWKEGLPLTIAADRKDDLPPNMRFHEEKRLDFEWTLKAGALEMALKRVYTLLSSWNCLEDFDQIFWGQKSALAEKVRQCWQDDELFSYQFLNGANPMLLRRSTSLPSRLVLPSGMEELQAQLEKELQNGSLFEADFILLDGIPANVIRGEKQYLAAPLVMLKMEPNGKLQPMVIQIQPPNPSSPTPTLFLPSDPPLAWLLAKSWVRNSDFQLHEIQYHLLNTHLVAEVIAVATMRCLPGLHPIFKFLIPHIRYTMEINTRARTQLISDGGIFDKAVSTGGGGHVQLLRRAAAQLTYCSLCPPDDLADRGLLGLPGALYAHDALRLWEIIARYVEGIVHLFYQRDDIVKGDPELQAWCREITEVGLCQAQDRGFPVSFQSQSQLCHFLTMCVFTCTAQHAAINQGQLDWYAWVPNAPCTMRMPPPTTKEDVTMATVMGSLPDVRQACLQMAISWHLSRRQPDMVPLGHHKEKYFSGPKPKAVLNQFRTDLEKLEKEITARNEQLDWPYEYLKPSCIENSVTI
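Hydroperoxide product was detected by ferrous iron/xylenol orange as the 573 to 405 nm absorbance ratio. Arachidonic acid at 40 uM (final) was turned over for 30 min at room temperature by 150 nM human 12hLO, pH 7.0 Hepes buffer, after 15 min compound preincubation.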
Numbers without * were called inactive; ? = inconclusive; . = not tested or not shown; [ ] = dose if it differs, or a comment. Most compounds without a hit are left out; they make up all but 15% or so of the library. The call rests on the fitted dose curve; in most records, active means well fitted curve in the direction sought with a large enough effect; inconclusive means small, poorly fitted or top-dose-only effect, or another doubt; inactive means no such curve, though single readings can be large; an effect the other way counts as inactive or inconclusive. On the % scale 0 is the no-effect control and ±100 the full control effect; potency means the concentration at half of the fitted maximal effect.

SMILES	TDP1 cell noCPT	RORgamma inh	DT40 TDP1 CPT	ELG1 DNA repair	VP16 counter	12-LOX inh
CCOc1ccccc1N1Cc2cc(C)c(C)cc2C1	?	25%	26µM*	18%	17%	?
CC(C)NC(=O)Nc1cccc2c1O[C@H](CN(C)S(=O)(=O)c1ccc(F)cc1)[C@@H](C)CN([C@H](C)CO)C2=O	-28%	.	16µM*	-3%	.	-8%
CCc1nc2c(OCCC3CCCCC3)cccn2c1N(C)C(=O)c1ccc(C)cc1	15µM*	.	15µM*	.	.	45µM*
CCCn1c2ccc(F)cc2c2nnc(NN)nc21	?	-26%	?	?	3%	32%
Cc1nc2ccc([N+](=O)[O-])cc2c(=O)n1Cc1ccc(Cl)cc1	?	?	?	-11%	-10%	0%
C#CCOc1c(Cl)cc(/C=C2/C(=O)ON=C2C)cc1OC	?	5%	?	14%	0%	28µM*
COCCn1c(=O)[nH]c2cc(C(=O)N3CCN(c4cccc(Cl)c4)CC3)ccc2c1=O	9.2µM*	?	23µM*	?	-21%	28%
C=C(C)Cn1c(-c2ccncc2)n[nH]c1=S	-18%	13µM*	6%	8%	-15%	?
O=C(Cn1ccn2nc(-c3ccc(F)cc3)c(CO)c2c1=O)N1CCC(Cc2ccccc2)CC1	.	.	.	.	.	27%
O=C(/C=C/c1ccccc1)COC(=O)c1ccccc1	9.2µM*	.	?	.	.	-2%
CC(=O)NC(C)c1cc(F)c2cccnc2c1O (stereo not drawn)	.	.	.	-6%	.	-8%
CCC(C)NC(=O)c1cccc(OCc2c(C)noc2C)c1 (stereo not drawn)	9%	-31%	11%	-11%	3%	-11%
O=C(NCCNc1ccc([N+](=O)[O-])cc1C(F)(F)F)c1cccc(F)c1	21µM*	?	?	-16%	-2%	-7%
O=C(COc1ccccc1[N+](=O)[O-])OCC(=O)c1ccc(Br)s1	-8%	.	-17%	8%	.	45µM*
CN(C)S(=O)(=O)c1ccc(C(=O)NCCSc2c(-c3ccc(Cl)cc3)[nH]c3ccccc23)cc1	5.2µM*	.	4.1µM*	.	.	-3%
CCC(C)c1ccc(NC(=O)c2ccccc2OC)cc1 (stereo not drawn)	.	.	.	.	.	7%
O=C(NCc1ccc(OC(F)F)cc1)c1ccc(-n2cnnn2)cc1	.	.	.	.	.	12%
COC(=O)c1cc(-c2cc(OC)ccc2OC)nc2c1c(=O)n(C)c(=O)n2Cc1ccccc1	18µM*	-1%	16µM*	9.2µM*	-17%	?
CCc1nn(-c2ccc(F)cc2)c(Oc2ccccc2)c1CCC(=O)N(C)C(C)C	.	.	.	.	.	30%
COc1ccc(CN(C)C[C@H]2OCCCC[C@@H](C)Oc3ccc(NC(=O)c4ccccc4)cc3C(=O)N([C@H](C)CO)C[C@@H]2C)cc1	?	.	?	.	.	13%
O=C(NCC(O)COc1ccc(C(F)(F)F)cc1)C1CCCC1 (stereo not drawn)	.	.	.	.	.	1%
O=C(CC1(O)C(=O)N(CCc2ccccc2)c2ccccc21)c1ccco1 (stereo not drawn)	2.9µM*	4%	5.8µM*	0%	6%	350%
CCc1ccc([C@@H]2CC=C(C(=O)O)[C@H](c3ccccc3)N2S(=O)(=O)c2ccc(C)cc2)cc1	-19%	.	-6%	-3%	.	-19%
CC(C)NC(=O)C1(C)CCN1C/C=C/c1ccccc1 (stereo not drawn)	?	.	?	.	.	-2%
Cc1ccc2c3cc(-c4ccccc4)cn3ccn12	.	.	.	.	.	0.79µM*
SMILES	TDP1 cell noCPT	RORgamma inh	DT40 TDP1 CPT	ELG1 DNA repair	VP16 counter	12-LOX inh
O=C(NCC1COc2ccccc2O1)c1cccc(S(=O)(=O)N2CCN(c3ccccc3)CC2)c1 (stereo not drawn)	21µM*	.	18µM*	?	.	-9%
COc1cc(NC(=O)c2ccccc2)c(OC)cc1NC(=O)Cc1ccc(Br)cc1	?	?	?	-29%	11µM*	17%
COc1ccccc1Cn1c(=O)oc2ccc(C)cc21	-14%	-16%	-9%	-8%	-1%	2%
CCCC(=O)NC(c1ccc(OC)cc1)c1ccc2cccnc2c1O (stereo not drawn)	2.6µM*	1.8µM*	2.3µM*	?	4.5µM*	-17%
Cn1cccc1CN1CCCCCCNC(=O)[C@@H]2CCC[C@@H]21	.	.	.	.	.	81%
COc1ccc(CNC(=O)c2ccc(Cn3nc(C)cc3C)o2)cc1	11%	-25%	-21%	-8%	-8%	2%
COCCNC(=O)[C@H]1C[C@H](Oc2cccnc2)CN1S(=O)(=O)c1ccc(OC)cc1	.	.	.	.	.	1%
Cn1ncc(N2CCCC(CC(=O)NCCC3=CCCCC3)C2)cc1=O (stereo not drawn)	.	.	.	.	.	3%
O=C(c1cc(=O)c2cc(Cl)ccc2o1)N(Cc1ccccc1)Cc1ccco1	.	.	.	.	.	-6%
O=C(CNC(=O)c1ccccc1Cl)NCCN1CCc2ccccc2C1	.	.	.	.	.	-28%
O=C(NC1CCN(c2cc(-c3cccs3)[nH]n2)C1)c1cccc2[nH]ccc12 (stereo not drawn)	.	.	.	.	.	53%

Assay outcomes (PubChem)
